{"source": "the supplement of paper PMC11482750", "note": "± gives the standard deviation of the averaged measurements.", "data": [{"compound": "CCCCCC(C)=O [2-heptanone]", "experiment": "control-subtracted net OSN firing rate; higher = stronger neuronal activation", "conditions": "odorant dilution (vol/vol): 1/100", "method": "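Single sensillum recordings from olfactory sensory neurons. The neurons sit in the maxillary palp or antennal sensilla of D. melanogaster (wild type, mutants, or at1 empty-neuron lines expressing Or42a homologs or the A181D S307P mutant) and of four Scaptomyza species. Each odorant was given as a 1 s pulse from 20 µl loaded on filter paper at 1:100 vol/vol, diluted in mineral oil (γ-hexalactone in DMSO). Spikes were counted in a 0.5 s window starting 0.2 s after onset, background was subtracted, the count was doubled, and the mean solvent-control response was subtracted.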", "units": {"control-subtracted net OSN firing rate": "spikes/s"}, "values": [{"target": "S. pallida pb2b-like", "control-subtracted net OSN firing rate": "26.3 ± 7.8"}, {"target": "S. hsui pb1a-like", "control-subtracted net OSN firing rate": "136 ± 22"}, {"target": "S. montana pb2b-like", "control-subtracted net OSN firing rate": "8 ± 10"}, {"target": "Canton-S (D. melanogaster) pb2b", "control-subtracted net OSN firing rate": "0.286 ± 11"}, {"target": "S. hsui pb1b-like", "control-subtracted net OSN firing rate": "-8.33 ± 8"}, {"target": "S. hsui pb3a-like", "control-subtracted net OSN firing rate": "148 ± 31"}, {"target": "S. pallida pb2a-like", "control-subtracted net OSN firing rate": "7.67 ± 6.6"}, {"target": "S. montana pb3a-like", "control-subtracted net OSN firing rate": "97.3 ± 25"}, {"target": "S. flava pb1b-like", "control-subtracted net OSN firing rate": "-22 ± 27"}, {"target": "S. montana pb3b-like", "control-subtracted net OSN firing rate": "-2 ± 6.5"}, {"target": "S. hsui pb2b-like", "control-subtracted net OSN firing rate": "8.67 ± 16"}, {"target": "S. pallida pb1b-like", "control-subtracted net OSN firing rate": "-9 ± 13"}, {"target": "S. flava pb3a-like", "control-subtracted net OSN firing rate": "133 ± 40"}, {"target": "Canton-S (D. melanogaster) pb1b", "control-subtracted net OSN firing rate": "-10 ± 9.1"}, {"target": "S. flava pb2b-like", "control-subtracted net OSN firing rate": "-1 ± 14"}, {"target": "Canton-S (D. melanogaster) pb2a", "control-subtracted net OSN firing rate": "3.71 ± 7.3"}, {"target": "Canton-S (D. melanogaster) pb3b", "control-subtracted net OSN firing rate": "16.3 ± 24"}, {"target": "Canton-S (D. melanogaster) pb1a", "control-subtracted net OSN firing rate": "161 ± 48"}, {"target": "S. pallida pb3b-like", "control-subtracted net OSN firing rate": "-7.67 ± 13"}, {"target": "S. montana pb1b-like", "control-subtracted net OSN firing rate": "-12.3 ± 22"}, {"target": "S. montana pb1a-like", "control-subtracted net OSN firing rate": "64.7 ± 19"}, {"target": "S. flava pb2a-like", "control-subtracted net OSN firing rate": "7.33 ± 3.7"}, {"target": "S. pallida pb3a-like", "control-subtracted net OSN firing rate": "115 ± 19"}, {"target": "S. hsui pb2a-like", "control-subtracted net OSN firing rate": "8.67 ± 6.3"}, {"target": "S. montana pb2a-like", "control-subtracted net OSN firing rate": "7 ± 13"}, {"target": "S. pallida pb1a-like", "control-subtracted net OSN firing rate": "95.7 ± 29"}, {"target": "Canton-S (D. melanogaster) pb3a", "control-subtracted net OSN firing rate": "5.67 ± 5.5"}, {"target": "S. hsui pb3b-like", "control-subtracted net OSN firing rate": "-6.67 ± 5.9"}, {"target": "S. flava pb3b-like", "control-subtracted net OSN firing rate": "-8.67 ± 26"}, {"target": "S. flava pb1a-like", "control-subtracted net OSN firing rate": "104 ± 19"}]}]}
